Among the data in PubChem BioAssay (NCATS) are Potency values, retold here.

The nature of test [1]: qHTS of pediatric cancer cell lines to identify multiple opportunities for drug repurposing: Primary screen for SJ-GBM2 cells (AID 1347091). Also: potency is read from the fitted curve at half-maximal effect. An outline of the steps:
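Viability measured as metabolically active cells via CellTiter-Glo luminescence following 48 hours of compound exposure, 11-point dilutions in confirmatory testing. 500-1,000 cells/well plated 5 hours before dosing; controls were DMSO and 2.3 µM bortezomib.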
(In general: qHTS replaces the single test concentration by a dilution series.)

Test [2] is described as follows: qHTS of pediatric cancer cell lines to identify multiple opportunities for drug repurposing: Primary screen for A673 cells (AID 1347092). Also: nearly all actives have a fitted effect of over 45% in size. Also: potency is read from the fitted curve at half-maximal effect. An outline of the steps: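 Cell viability of A673 measured by CellTiter-Glo ATP luminescence after 48 hours compound exposure. Dilution series spanned 0.78 nM to 46 µM (MIPE, 11-point) or 0.59 nM to 46 µM (NPC, 8-point); bortezomib 2.3 uM positive control.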

Test [3] is described as follows: qHTS of pediatric cancer cell lines to identify multiple opportunities for drug repurposing: Primary screen for SK-N-MC cells (AID 1347093). Also: potency is read from the fitted curve at half-maximal effect. An outline of the steps:
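Metabolically active cells were quantified by ATP-dependent luminescence (CellTiter-Glo, 15 min at room temperature) following 48 h treatment. Cells had been plated at 500-1,000 per well and settled for 5 h beforehand.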

Test [4] in a line: qHTS of pediatric cancer cell lines to identify multiple opportunities for drug repurposing: Primary screen for BT-37 cells (AID 1347094). Also: potency is read from the fitted curve at half-maximal effect. The method in brief: (§1)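 Viability was measured as metabolically active cells after 48 hours of treatment, read by CellTiter-Glo luminescence. Compounds were tested at multiple final concentrations, giving concentration-response curves.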
Test [5] is described as follows: qHTS of pediatric cancer cell lines to identify multiple opportunities for drug repurposing: Primary screen for NB-EBc1 cells (AID 1347095). Also: potency is read from the fitted curve at half-maximal effect. The method in brief: as §1
Test [6] can be described thus: qHTS of pediatric cancer cell lines to identify multiple opportunities for drug repurposing: Primary screen for U-2 OS cells (AID 1347096). Also: nearly all actives have a fitted effect of over 50% in size. Also: potency is read from the fitted curve at half-maximal effect. The method in brief:
(§2)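 Viability after 48 h compound treatment at 37C, 500-1,000 cells/well, read as ATP luminescence with CellTiter-Glo. Primary screens used 11-point (MIPE, 0.78 nM-46 µM) or 8-point (NPC, 0.59 nM-46 µM) final concentrations; follow-up screens used 11-point dilutions.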

Test [7] in a line: qHTS of pediatric cancer cell lines to identify multiple opportunities for drug repurposing: Primary screen for Saos-2 cells (AID 1347097). Also: nearly all actives have a fitted effect of over 40% in size. Also: potency is read from the fitted curve at half-maximal effect. An outline of the steps: as §1
Test [8] in a line: qHTS of pediatric cancer cell lines to identify multiple opportunities for drug repurposing: Primary screen for SK-N-SH cells (AID 1347098). Also: nearly all actives have a fitted effect of over 65% in size. Also: potency is read from the fitted curve at half-maximal effect. The method in brief: (§3)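 Cells (500-1,000/well) rested 5 h, then received compounds for 48 h; metabolically active cells were measured by CellTiter-Glo luminescence. Final concentrations spanned up to 46 µM (MIPE, 11-point) or 0.59 nM-46 µM (NPC, 8-point) in primary screens, 11-point in follow-ups.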

Test [9] is described as follows: qHTS of pediatric cancer cell lines to identify multiple opportunities for drug repurposing: Primary screen for NB1643 cells (AID 1347099). Also: nearly all actives have a fitted effect of over 50% in size. Also: potency is read from the fitted curve at half-maximal effect. An outline of the steps: as §1
Test [10] can be described thus: qHTS of pediatric cancer cell lines to identify multiple opportunities for drug repurposing: Primary screen for LAN-5 cells (AID 1347100). Also: potency is read from the fitted curve at half-maximal effect. The method in brief: as §2
A short description of test [11]: qHTS of pediatric cancer cell lines to identify multiple opportunities for drug repurposing: Primary screen for BT-12 cells (AID 1347101). Also: nearly all actives have a fitted effect of over 25% in size. Also: potency is read from the fitted curve at half-maximal effect. An outline of the steps:
as §3

Test [12] can be described thus: qHTS of pediatric cancer cell lines to identify multiple opportunities for drug repurposing: Primary screen for Rh18 cells (AID 1347102). Also: nearly all actives have a fitted effect of over 65% in size. Also: potency is read from the fitted curve at half-maximal effect. The method in brief:
as §2

Test [13] in a line: qHTS of pediatric cancer cell lines to identify multiple opportunities for drug repurposing: Primary screen for OHS-50 cells (AID 1347103). Also: nearly all actives have a fitted effect of over 40% in size. Also: potency is read from the fitted curve at half-maximal effect. An outline of the steps:
as §3

A short description of test [14]: qHTS of pediatric cancer cell lines to identify multiple opportunities for drug repurposing: Primary screen for RD cells (AID 1347104). Also: nearly all actives have a fitted effect of over 55% in size. Also: potency is read from the fitted curve at half-maximal effect. An outline of the steps:
as §1

The nature of test [15]: qHTS of pediatric cancer cell lines to identify multiple opportunities for drug repurposing: Primary screen for MG 63 (6-TG R) cells (AID 1347105). Also: nearly all actives have a fitted effect of over 50% in size. The method in brief:
as §1

Test [16] in a line: qHTS of pediatric cancer cell lines to identify multiple opportunities for drug repurposing: Primary screen for Rh30 cells (AID 1347107). Also: nearly all actives have a fitted effect of over 75% in size. Also: potency is read from the fitted curve at half-maximal effect. An outline of the steps: as §2
A short description of test [17]: qHTS of pediatric cancer cell lines to identify multiple opportunities for drug repurposing: Primary screen for Rh41 cells (AID 1347108). Also: nearly all actives have a fitted effect of over 70% in size. Also: potency is read from the fitted curve at half-maximal effect. An outline of the steps: as §1
A short description of test [18]: qHTS of pediatric cancer cell lines to identify multiple opportunities for drug repurposing: Primary screen for control Hh wild type fibroblast cells (AID 1347106).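 Also: series mostly up to about 46 µM; a drop in luminescence marks cytotoxicity and a rise apparent proliferation; nearly all actives have a fitted effect of over 55% in size.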 The method in brief: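 Cells (500-1,000/well) in growth media were settled 5 h at 37 degrees C, then given compounds for 48 h. Viability was read as CellTiter-Glo luminescence. Primary runs used MIPE at 11 points (0.78 nM-46 µM) and NPC at 8 points (0.59 nM-46 µM); follow-ups used 11 points.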

A short description of test [19]: qHTS of pediatric cancer cell lines to identify multiple opportunities for drug repurposing: Confirmatory screen for NB1643 cells (AID 1347109). Also: potency is read from the fitted curve at half-maximal effect; nearly all actives have a fitted effect of over 45% in size. The method in brief: as §2
Test [20] is described as follows: qHTS of pediatric cancer cell lines to identify multiple opportunities for drug repurposing: Confirmatory screen for A673 cells (AID 1347110).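 Also: potency is read from the fitted curve at half-maximal effect; cells exposed to compound for 48 h before the viability read; nearly all actives have a fitted effect of over 65% in size.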 The method in brief:
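Viability was read as ATP luminescence (CellTiter-Glo) after 48 h of compound exposure at 37 C in A673 cells seeded at 500-1,000/well. Titrations reached 46 uM final, with 11 points in the confirmatory screen. Concentration-response curves were fitted directly.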

Inconclusive results are not listed. Activity calls are given as the source filed them. Calls follow the shape of the dose curve; as a rule, active = well fitted curve in the direction sought with a large enough effect; inconclusive = small, poorly fitted or top-dose-only effect, or another doubt; inactive = no such curve, though single readings can be large; an effect the other way counts as inactive or inconclusive.

Consider `C[C@@H]1[C@H](O)[C@@H](C)C=CC=CCCC=CC=CC=CC=C[C@H](O[C@H]2O[C@@H](C)[C@H](O)[C@@H](N)[C@@H]2O)CC2O[C@](O)(C[C@@H](O)[C@H](O)CC[C@@H](O)C[C@@H](O)C[C@@H](O)CC(=O)O[C@H]1C)C[C@H](O)[C@H]2C(=O)O`, for which the Potency result in test [1], in test [2], in [3], in test [4], in [5] and in test [6] was “inactive” in each case. Besides, the Potency entry in [7], in test [8], in [9], in test [10], in [11] and in test [12] was “inactive” in each case. Besides, the Potency result in test [13], in test [14], in [15], in test [16] and in test [17] was “inactive” throughout.
For `COc1ccc2c(c[n+](C)c3c4cc5c(cc4ccc23)OCO5)c1OC`, the Potency in test [1] was 11800 nM (active); in test [2], 3720 nM (active); in test [3] it was 5900 nM (active); in test [4] it was 17200 nM (active); in [5] it was 5260 nM (active); in [7], 9350 nM (active). For the same compound, the Potency in [8] was 12100 nM (active); in test [9], 7430 nM (active); in test [10], 8330 nM (active); in test [11] it was 24300 nM (active); in test [12], 8330 nM (active); in test [13], 8630 nM (active). The results for the Potency in [14], in test [16] and in [17] were 10500 nM (active), 20900 nM (active) and 10500 nM (active), respectively.
As to `CC1=NN=C(c2ccc(N)cc2)c2cc3c(cc2C1)OCO3`, the Potency result in test [1], in [2], in test [3], in test [4], in [5] and in test [6] was “inactive” in each case. Besides, the Potency entry in [7], in test [10], in test [11], in test [12], in test [13] and in test [14] was “inactive” each time. Further, the Potency entry in test [15], in test [18], in test [16] and in test [17] was “inactive” throughout.
Regarding `CC[C@@]1(O)C(=O)OCc2c1cc1n(c2=O)Cc2cc3ccccc3nc2-1`, the Potency in test [1] is 10.5 nM (active); in [2], 23.5 nM (active); in test [3], 7.4 nM (active); in test [4] it was 13.7 nM (active); in test [5], 8.3 nM (active); in test [6], 1180 nM (active). Also, the Potency was 46.9 nM (active) in test [7]; 121 nM (active) in [8]; 9.3 nM (active) in test [10]; 273 nM (active) in test [11]; 296 nM (active) in test [12]; 19.3 nM (active) in test [13]. Also, the Potency in test [14] was 743 nM (active); in test [17] it was 209 nM (active); in [19], 131 nM (active); in test [20], 46.5 nM (active).
With `O=[N+]([O-])c1ccc([As](=O)(O)O)cc1`, the Potency entry in [1], in [2], in [3], in test [5], in test [6] and in test [7] was “inactive” in each case. Further, the Potency result in test [8], in test [9], in test [10], in test [11], in [12] and in [13] was “inactive” in each case. Also, the Potency entry in [14], in [15], in test [16] and in test [17] was “inactive” each time.
With `C1CCC(NC2CCCCC2)CC1`, the Potency result in [1], in [2], in [3], in [4], in test [5] and in test [6] was “inactive” in each case. Also, the Potency result in [7], in [8], in test [9], in test [10], in [11] and in test [12] was “inactive” throughout. The Potency entry in test [13], in [14], in test [15], in test [18], in test [16] and in test [17] was “inactive” in each case.
`CCN1CCN(C(=O)Cc2ccc(Nc3ncc(F)c(Nc4ccc(C(=O)Nc5ccccc5Cl)cc4)n3)cc2)CC1`: the Potency was 2350 nM (active) in [1]; 2960 nM (active) in test [2]; 5260 nM (active) in test [3]; 12200 nM (active) in test [4]; 5260 nM (active) in test [5]; 7430 nM (active) in test [6]. The Potency is 4690 nM (active) in [7]; 21500 nM (active) in test [8]; 469 nM (active) in test [10]; 19300 nM (active) in test [11]; 8330 nM (active) in test [12]; 4320 nM (active) in [13]. Besides, the Potency in [14] is 13200 nM (active); in [16], 23500 nM (active); in [17] it was 18700 nM (active). The Potency result in test [18] is “inactive”.
In the case of `Nc1ccc(Cl)cc1`, the Potency entry in [1], in test [2], in test [3], in test [4], in [5] and in test [6] was “inactive” each time. In addition, the Potency entry in test [7], in test [8], in test [9], in test [10], in [11] and in test [12] was “inactive” each time. The Potency result in [13], in [14], in test [15], in test [18], in test [16] and in [17] was “inactive” each time.
For `O=S(=O)(O)C(F)(F)C(F)(F)C(F)(F)C(F)(F)C(F)(F)C(F)(F)C(F)(F)C(F)(F)F`, the Potency result in test [1], in test [2], in [3], in [4], in test [5] and in test [6] was “inactive” in each case. Further, the Potency entry in test [7], in test [8], in [9], in test [10], in [11] and in [12] was “inactive” throughout. Moreover, the Potency result in test [13], in test [14], in [15], in test [16] and in test [17] was “inactive” in each case.
Regarding `CC(C)(C)[C@]1(O)C[C@@H]2OC(=O)C[C@@]23C(=O)O[C@@H]2OC(=O)[C@H](O)C213` (some centres undefined), the Potency result in [1], in [2], in [3], in [4], in [5] and in test [6] was “inactive” in each case. Besides, the Potency result in test [7], in test [9], in [10], in test [11], in test [12] and in [13] was “inactive” in each case. In addition, the Potency result in test [14], in test [15], in test [18], in [16] and in [17] was “inactive” each time.
For the compound `O=[N+]([O-])/N=C1\NCCN1Cc1ccc(Cl)nc1`, the Potency result in test [1], in test [2], in test [3], in [4], in [5] and in test [6] was “inactive” throughout. The Potency entry in test [8], in test [9], in test [10], in [11], in [12] and in test [13] was “inactive” in each case. Moreover, the Potency result in [14], in test [15], in test [18], in test [16] and in test [17] was “inactive” throughout.
For the compound `CC1=C(O)C(=O)C=C2C1=CC=C1[C@@]2(C)CC[C@@]2(C)[C@@H]3C[C@](C)(C(=O)O)CC[C@]3(C)CC[C@]12C`, the Potency in [1] is 935 nM (active); in [2], 1180 nM (active); in test [3], 833 nM (active); in test [5], 743 nM (active); in test [7] it was 2350 nM (active); in [8], 3040 nM (active). The Potency in test [9] was 1660 nM (active); in test [10], 1870 nM (active); in [11] it was 2730 nM (active); in test [12] it was 1870 nM (active); in test [13], 2430 nM (active); in [14], 1320 nM (active). Also, the Potency in test [16] was 4690 nM (active); in [17] it was 1480 nM (active); in [19] it was 2080 nM (active); in test [20], 1310 nM (active).
